In the library only some 12% were active in any assay of this set; here they are far more common.
BAZ2B inh = qHTS Assay for Inhibitors of BAZ2B. 4.4% of 360,000 active. Bromodomain adjacent to zinc finger domain protein 2B (Homo sapiens), Q9UIF8. AlphaScreen BAZ2B-H3K14Ac peptide displacement. Potency, µM (series often up to 114 µM), without a hit: at the highest dose activity change, negative = inhibition, actives largely listed as inhibitors; note: potency is the fitted concentration of half-maximal effect; % is set by controls: 0 for no effect and ±100 for the full control effect; nearly all actives have a fitted effect of over 60% in size
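AlphaScreen displacement: compounds (up to 110uM) incubated 30 min at room temperature with a preformed 50 nM BAZ2B/50 nM biotinylated H3K14Ac peptide complex in PBS pH 7.4 with Tween-20. Donor and acceptor beads at 10 ug/mL final added, 20 min light-protected before reading.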
G9a inh = qHTS Assay for Inhibitors of Histone Lysine Methyltransferase G9a; Histone-lysine N-methyltransferase EHMT2 (Homo sapiens), Q96KQ7; G9a H3K9 monomethylation, AlphaScreen, 2 h; Potency, µM (doses to about 102 µM), for the others: top-dose activity, negative = inhibition, actives largely listed as inhibitors; 8.8% of 350,000 active; AID 504332, 2011; note: potency is the fitted concentration of half-maximal effect; % is set by controls: 0 for no effect and ±100 for the full control effect; nearly all actives have a fitted effect of over 75% in size
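Enzyme 20 nM + cpd, 15 min RT; add b-H3K9 pep 500 nM / SAM 20 uM; 2 h RT; anti-H3K9me1 Ab 0.5 ug/mL + SA donor / anti-rabbit acceptor beads 20 ug/mL each, 10 min; AlphaScreen read.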
PI5P4K alpha inh = qHTS for Inhibitors of phosphatidylinositol 5-phosphate 4-kinase (PI5P4K) | 1.2% of 330,000 active | PI5P4Kalpha enzyme, ADP-Glo luminescence, 60 min; active compounds read low | max response, % | AID 652105, 2013 | Phosphatidylinositol 5-phosphate 4-kinase type-2 alpha (Homo sapiens), P48426; active = max response of -50% or lower; inconclusive = between -30% and -50%; inactive = -30% or higher; note: value at the top dose of about 77 µM; % is set by controls: 0 for no effect and ±100 for the full control effect
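Reactions run in 0.038 M HEPES pH 7.4, 0.28 mM EGTA, 0.1% CHAPS and 5% DMSO, with PI5P4Kalpha, substrate, compound and 5 microM ATP final, one hour at room temperature. Readout is ADP-Glo luminescence.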
PLK1 PBD block = qHTS for Inhibitors of PLK1-PDB (polo-like kinase 1 - polo-box domain): Primary Screen; Serine/threonine-protein kinase PLK1 (Homo sapiens), P53350; Plk1 PBD binding of FITC phosphopeptide, fluorescence polarization; Potency, µM, for inactives: max response, negative = inhibition, hits mostly inhibitors; 2.8% of 360,000 active; AID 720504, 2013; note: potency is the fitted concentration of half-maximal effect; series mostly up to about 57 µM; % is set by controls: 0 for no effect and ±100 for the full control effect; nearly all actives have a fitted effect of over 65% in size
JMJD2A Tudor inh = qHTS Assay for Inhibitors of JMJD2A-Tudor Domain. AlphaScreen JMJD2A-Tudor / H3K4me3 peptide binding. Potency, µM (series often up to 114 µM), without a hit: at the highest dose activity change, negative = inhibition, usual class: inhibitors. AID 504339, 2011. 4.4% of 390,000 active; note: potency is the fitted concentration of half-maximal effect; % is set by controls: 0 for no effect and ±100 for the full control effect; nearly all actives have a fitted effect of over 50% in size
Target sequence (O75164 whole entry, looked up, the tested form may be a part): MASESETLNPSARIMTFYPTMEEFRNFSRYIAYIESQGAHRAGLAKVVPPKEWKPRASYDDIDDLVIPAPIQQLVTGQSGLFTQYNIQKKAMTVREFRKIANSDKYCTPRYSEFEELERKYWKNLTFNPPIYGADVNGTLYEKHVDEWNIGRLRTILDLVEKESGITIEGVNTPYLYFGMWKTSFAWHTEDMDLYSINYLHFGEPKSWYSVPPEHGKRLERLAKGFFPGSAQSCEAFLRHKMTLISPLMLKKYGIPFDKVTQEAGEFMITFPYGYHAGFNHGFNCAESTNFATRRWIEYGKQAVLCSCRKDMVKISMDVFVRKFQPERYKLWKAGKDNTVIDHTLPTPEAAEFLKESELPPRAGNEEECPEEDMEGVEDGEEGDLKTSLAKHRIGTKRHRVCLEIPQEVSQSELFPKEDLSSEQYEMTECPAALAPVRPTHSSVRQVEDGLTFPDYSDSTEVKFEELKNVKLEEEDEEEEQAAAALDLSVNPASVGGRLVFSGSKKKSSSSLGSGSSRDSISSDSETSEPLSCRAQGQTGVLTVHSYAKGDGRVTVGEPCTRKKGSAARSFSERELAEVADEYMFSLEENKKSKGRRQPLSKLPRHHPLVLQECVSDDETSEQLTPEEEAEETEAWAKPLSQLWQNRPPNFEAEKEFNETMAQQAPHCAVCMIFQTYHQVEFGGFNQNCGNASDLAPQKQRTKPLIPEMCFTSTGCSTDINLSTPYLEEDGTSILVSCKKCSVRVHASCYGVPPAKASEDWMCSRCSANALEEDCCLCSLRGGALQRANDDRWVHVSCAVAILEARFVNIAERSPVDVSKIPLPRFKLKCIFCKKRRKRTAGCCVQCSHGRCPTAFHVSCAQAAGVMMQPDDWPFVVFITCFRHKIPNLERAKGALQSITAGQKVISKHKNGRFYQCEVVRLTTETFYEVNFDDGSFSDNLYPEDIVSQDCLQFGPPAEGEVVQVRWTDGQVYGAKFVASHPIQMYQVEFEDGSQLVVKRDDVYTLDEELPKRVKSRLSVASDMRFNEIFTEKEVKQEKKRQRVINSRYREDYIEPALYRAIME
HP1b chromo inh = HTS for Inhibitors of HP1-beta Chromodomain Interactions with Methylated Histone Tails | 0.56% of 390,000 active | Chromobox protein homolog 1 (Homo sapiens), P83916 | AlphaScreen HP1-beta / biotin-H3K9me3 peptide binding | AID 540317, 2011 | Potency, µM (series often up to 114 µM), inactives show at the highest dose activity change, negative = inhibition, usual class: inhibitors; note: potency is the fitted concentration of half-maximal effect; nearly all actives have a fitted effect of over 70% in size
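HP1-beta protein (50 nM final) preincubated 30 min at room temperature with biotinylated H3(1-18)K9me3 peptide (50 nM) in PBS pH 7.4, 0.01% Tween-20, then compound added for 30 min. AlphaScreen streptavidin donor/nickel chelate acceptor beads (10 ug/mL final), 30 min dark, luminescence read.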
Starred values were filed as active, the others as inactive; ? = inconclusive; nt = no result given; [ ] = another dose, or the depositor's remark. Unless noted, calls come from the whole dose curve; as a rule, active = well fitted curve in the direction sought with a large enough effect; inconclusive = small, poorly fitted or top-dose-only effect, or another doubt; inactive = no such curve, though single readings can be large; an effect the other way counts as inactive or inconclusive.

SMILES	BAZ2B inh	G9a inh	PI5P4K alpha inh	PLK1 PBD block	JMJD2A Tudor inh	HP1b chromo inh
CCc1cc2c(=O)[nH]c(N3CCCC3)nc2s1	-10%	-10%	-8	-6%	-4%	19%
Cc1ccc(S(=O)(=O)NCCCCCC(=O)Nc2ccccc2C)cc1	-4%	?	8	0%	-5%	14%
CCc1sc(C(=O)NCc2ccco2)cc1Br	?	56µM*	1	-11%	-21%	26%
CCCCNc1cc(=O)n(C)c(=O)[nH]1	6%	50µM*	-4	-6%	-13%	34%
O=C(Cn1c(=O)nc(-c2ccccc2)c2cc(Cl)ccc21)NCCCc1ccccc1	2%	7%[59 µM]	nt	nt	-16%	13%
CCn1c(C)cs/c1=N\S(=O)(=O)c1ccccc1	9%	-47%[2.33 µM]	-3	-1%	-11%	39%
CC(=O)NNC(=S)Nc1cccc(F)c1	0%	13µM*	3	-13%	-4%	19%
O=C(COc1ccc(/C=N/NC(=O)c2ccc(O)cc2)cc1)Nc1cccc([N+](=O)[O-])c1	-35%	28µM*	-11	-21%	-24%	3%
CC(C)(C)OC(=O)NCC(=O)NNC(=O)c1nc2ccccc2[nH]1	nt	nt	nt	nt	-15%	nt
CCCC(O)(CCC)C(=O)NN1CCCCC1	-1%	26%[0.501 µM]	nt	19µM*	?	-9%
CCOc1ccccc1Nc1nc(-c2sc(NC(=O)c3cccc(Cl)c3)nc2C)cs1	?	40µM*	?	?	?	?
Cc1ccc(NC(=O)Nc2ccc3c(c2)nc(C)n3C)cc1C	2%	-3%	nt	nt	nt	nt
CCCCn1c(N)c(N(CCOC)C(=O)c2cc(-c3ccccc3)nc3ccccc23)c(=O)[nH]c1=O	-5%	-9%[59 µM]	7	-11%	-10%	25%
O=C(Nc1ccc(Cl)cc1)C1CCN(S(=O)(=O)c2ccc(Br)s2)CC1	1%	0%[59 µM]	nt	nt	-2%	31%
COc1ccc2cc(CO)c(Cl)nc2c1	nt	26%	4	6.7µM*	-13%	-6%
C[C@H](CO)N1C[C@H](C)[C@@H](CN(C)Cc2ccc3c(c2)OCO3)Oc2cc(Br)ccc2S1(=O)=O	nt	nt	12	-10%	nt	nt
CCOC(=O)c1c(C)n(C)c2ccc(OC)c(NC(=O)c3cccs3)c12	-8%	20%[59 µM]	-8	30µM*	?	-21%
O=C(c1ccc(S(=O)(=O)N2CCCC2)cc1)N1CCN(c2cccc(Cl)c2)CC1	1%	-14%	-2	0%	-12%	22%
O=C(Nn1cnnc1)c1ccc([N+](=O)[O-])cc1Cl	nt	nt	-2	-2%	-2%	36%
COc1ccc(C(=O)Nc2ccc3c(c2)n(C)c(=O)n3C)cc1OC	56µM*	-2%	0	-3%	-17%	31%
CC(C)(C)C(=O)NC1CCN(CC(=O)Nc2ccc3c(c2)OCO3)CC1	-12%	6%	0	-22%	-1%	11%
O=C(CSc1ccccn1)Nc1ccc(N2CCOCC2)cc1	-25%	32µM*	-9	?	?	-35%
O=C(NCc1ccco1)c1ccc(Cl)c(S(=O)(=O)N2CCCC2)c1	-35%	-5%[2.33 µM]	-21	-9%	?	10%
COc1ccc(C(=O)NCC(=O)N/N=C/c2ccco2)cc1OC	-8%	71µM*	0	-9%	-8%	29%
O=C(CC1(O)C(=O)N(CCc2ccccc2)c2ccc(Br)cc21)c1ccccc1 (centres undefined)	-8%	-39%[59 µM]	nt	nt	-25%	9%
SMILES	BAZ2B inh	G9a inh	PI5P4K alpha inh	PLK1 PBD block	JMJD2A Tudor inh	HP1b chromo inh
O=C(CSc1nnc2ccccn12)Nc1ccccc1[N+](=O)[O-]	nt	nt	-9	3%	nt	nt
Cc1cc(NC(=O)NC(=O)c2ccccc2NC(=O)CN)ccc1Oc1ncc(Br)cn1	nt	nt	-6	-8%	-25%	6%
CCCCc1nc2sc3c(c2c(=O)[nH]1)CC(C)(C)OC3	nt	nt	3	2%	-7%	69%
Cc1cc(NC(=O)c2ccc(F)c(S(=O)(=O)N3CCCCC3)c2)no1	-6%	nt	4	-5%	-12%	15%
COCCn1c(=S)[nH]c2cc(C(=O)N3CCc4ccccc4C3)ccc2c1=O	-17%	-10%[59 µM]	-14	?	32µM*	4%
COc1ccc(CCN(C)CC(O)c2ccccc2)cc1OC (centres undefined)	?	28µM*	-9	-14%	2.5µM*	?
CC1CCN(CCOc2ccc(Cl)c(Cl)c2)CC1	-29%	?	5	-9%	10µM*	?
Cc1ccc(C(=O)C2=C(O)C(=O)N(Cc3ccccc3)C2c2cccnc2)o1 (centres undefined)	-1%	50µM*	nt	?	50µM*	-10%
CCSc1nnc([C@H](Cc2ccccc2)NC(=O)OC(C)(C)C)o1	4%	-1%[59 µM]	nt	-8%	-12%	16%
Cc1ccc(Cl)cc1N1CCN(C(=O)CN(c2ccccc2)S(=O)(=O)N(C)C)CC1	45µM*	-9%	-28	-21%	-12%[11.4 µM]	6%
COc1cc(C2c3[nH]c4ccccc4c3CC3COC(=O)N32)cc(OC)c1O (centres undefined)	nt	nt	-9	-9%	-26%	-4%
CCOC(=O)c1c(C)[nH]c(CCC(=O)NCc2cc(Br)ccc2OC)c1C	-21%	0%[59 µM]	nt	nt	?	1%[57 µM]
C=CCn1c(-c2cccnc2)n[nH]c1=S	-28%	45µM*	-16	1%	20µM*	44%
CCS(=O)(=O)c1ncc(Cl)c(C(=O)N2CCN(c3cccc(Cl)c3)CC2)n1	-11%	13µM*	nt	nt	-31%	8%
Nc1nnc(SCC(=O)Nc2ccc(S(=O)(=O)N3CCOCC3)cc2)s1	9%	?	nt	-10%	-20%	15%
COc1ccc(N/C(=C2\CCCC2=O)C2CCCCC2)cc1	nt	nt	-1	?	56µM*	-11%
S=c1[nH]c(-c2ccccc2)cn1/N=C/c1cccc2ccccc12	?	-43%	7	-8%	?	-21%
CC(=O)N1CCCC(C)(C(=O)N(C)Cc2cccc3ccccc23)C1 (centres undefined)	nt	nt	-1	2%	nt	nt
Cc1cc(C(=O)OCC(=O)N2CCOCC2)c(C)n1-c1ccccc1	nt	nt	0	2%	-7%	7%
